Measurements published in PubChem BioAssay (NCATS).
Results filed as inconclusive are left out. Calls of active or inactive are those of the source. Unless noted, the call rests on the fitted dose curve; in most records, active means well fitted curve in the direction sought with a large enough effect; inconclusive means small, poorly fitted or top-dose-only effect, or another doubt; inactive means no such curve, though single readings can be large; an effect the other way counts as inactive or inconclusive. Residues, ends and D or L forms follow the SMILES beside them. *: point of attachment. Cbz = O=C(OCc1ccccc1)*

Assays:
[1] = target: T1, Hexokinase-4 (Homo sapiens) + Glucokinase regulatory protein (Homo sapiens) (UniProt P35557+Q14397); assay: qHTS assay for inhibitors of recombinant human GCK-GKRP interaction: Diaphorase-coupled assay (AID 743205)
T1 sequence (P35557 whole entry, looked up): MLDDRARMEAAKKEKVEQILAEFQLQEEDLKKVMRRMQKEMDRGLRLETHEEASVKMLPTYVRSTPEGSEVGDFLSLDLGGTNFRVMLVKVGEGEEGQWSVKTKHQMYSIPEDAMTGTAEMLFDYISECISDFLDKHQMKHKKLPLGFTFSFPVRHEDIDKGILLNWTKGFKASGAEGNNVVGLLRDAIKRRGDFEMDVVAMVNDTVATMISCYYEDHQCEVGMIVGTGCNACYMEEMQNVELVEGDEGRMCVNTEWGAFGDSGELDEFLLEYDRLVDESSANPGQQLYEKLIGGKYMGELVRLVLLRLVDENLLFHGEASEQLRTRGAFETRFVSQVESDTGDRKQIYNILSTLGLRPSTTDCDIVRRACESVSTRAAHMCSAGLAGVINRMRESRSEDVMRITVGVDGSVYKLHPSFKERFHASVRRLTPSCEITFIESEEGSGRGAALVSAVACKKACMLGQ
T1 sequence (Q14397 whole entry, looked up): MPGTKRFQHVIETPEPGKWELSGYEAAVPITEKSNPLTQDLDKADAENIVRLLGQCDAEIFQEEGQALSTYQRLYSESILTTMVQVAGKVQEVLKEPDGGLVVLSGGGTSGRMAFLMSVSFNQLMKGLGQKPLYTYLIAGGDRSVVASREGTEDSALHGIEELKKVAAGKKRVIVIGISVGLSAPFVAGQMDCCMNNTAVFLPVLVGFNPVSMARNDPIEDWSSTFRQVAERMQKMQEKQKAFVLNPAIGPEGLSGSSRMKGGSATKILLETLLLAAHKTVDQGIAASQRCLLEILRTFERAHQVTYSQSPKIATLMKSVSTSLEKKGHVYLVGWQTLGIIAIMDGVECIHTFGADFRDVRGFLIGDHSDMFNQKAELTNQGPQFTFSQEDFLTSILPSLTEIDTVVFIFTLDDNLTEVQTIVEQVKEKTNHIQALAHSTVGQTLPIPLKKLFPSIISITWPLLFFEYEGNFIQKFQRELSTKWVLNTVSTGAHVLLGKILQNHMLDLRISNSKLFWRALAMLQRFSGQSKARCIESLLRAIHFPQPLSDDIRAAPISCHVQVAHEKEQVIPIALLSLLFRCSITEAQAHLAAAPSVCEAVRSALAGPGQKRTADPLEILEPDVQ
Outline: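 Resorufin fluorescence (525/590 nm), read each minute over 30 min, reports GCK activity coupled via G6PDH and diaphorase. Reaction: 10 nM GST-GCK, 10 nM FLAG-GKRP, 5 mM glucose, 0.4 mM ATP, 0.15 mM NADP+, 0.1 mM resazurin.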

[2] = target: T1, Hexokinase-4 (Homo sapiens) + Glucokinase regulatory protein (Homo sapiens); assay: qHTS assay for inhibitors of recombinant human GCK-GKRP interaction: ADP-Glo assay (AID 743206);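 further: plate controls were DMSO plus enzyme for no effect and no enzyme for full effect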
Outline: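 GST-GCK and FLAG-GKRP (15 nM each in the dispensed mix, with 2 uM S6P) react with 0.4 mM ATP and 5 mM glucose (final) in Hepes pH 7.6 for 60 min at room temperature. ADP is measured by ADP-Glo luminescence.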

[3] = target: T1, Hexokinase-4 (Homo sapiens) + Glucokinase regulatory protein (Homo sapiens); assay: qHTS assay for inhibitors of recombinant human GCK-GKRP interaction: HTRF assay (AID 743207);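 further: 0% = DMSO with GCK present and -100% = DMSO wells lacking GCK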
Outline: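 HTRF read-out (ex 320 nm; 615/665 nm emission) after 60 min RT equilibration of 5 nM GST-GCK, 5 nM FLAG-GKRP, 2 uM S6P, compound and anti-FLAG/anti-GST detection antibodies; signal normalized between DMSO wells with and without GCK.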

[4] = qHTS assay for measurement of the activity of small molecule inhibitors on Zika virus induced Caspase-3 activity in human astrocytoma cells (AID 1224859);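 further: plate controls were ZIKV-infected untreated cells for no effect and uninfected cells for full effect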
Outline: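 Luminescent caspase-3/7 read-out (30 min reagent, room temperature) in human SNB-19 cells infected 6 h with ZIKV (2 FFU/cell) after 1 h compound pre-incubation; Data were normalised to uninfected and infected wells.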

[5] = Natriuretic polypeptide receptor (hNpr1) antagonism - Pilot counterscreen GloSensor control cell line (AID 1347045; calls by dose curve; further: potency means the concentration at half of the fitted maximal effect)
Outline: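 HEK293 cells carrying the GloSensor cGMP sensor (GIP/pGS-40F) were loaded with 2% GloSensor reagent for 2 h, exposed to compounds for 30 min, and then stimulated with 50 uM sodium nitroprusside for 20 min at room temperature.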

[6] = target: Atrial natriuretic peptide receptor 1 (Homo sapiens) (UniProt P16066); assay: Natriuretic polypeptide receptor (hNpr1) antagonism - Pilot screen (AID 1347049; calls by dose curve;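 further: agonist-evoked cGMP luminescence read 20 min after hNppA addition; series mostly up to about 58 µM; on the % scale 0 is the no-effect control and ±100 the full control effect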)
Atrial natriuretic peptide receptor 1 (Homo sapiens), sequence (P16066 whole entry, looked up): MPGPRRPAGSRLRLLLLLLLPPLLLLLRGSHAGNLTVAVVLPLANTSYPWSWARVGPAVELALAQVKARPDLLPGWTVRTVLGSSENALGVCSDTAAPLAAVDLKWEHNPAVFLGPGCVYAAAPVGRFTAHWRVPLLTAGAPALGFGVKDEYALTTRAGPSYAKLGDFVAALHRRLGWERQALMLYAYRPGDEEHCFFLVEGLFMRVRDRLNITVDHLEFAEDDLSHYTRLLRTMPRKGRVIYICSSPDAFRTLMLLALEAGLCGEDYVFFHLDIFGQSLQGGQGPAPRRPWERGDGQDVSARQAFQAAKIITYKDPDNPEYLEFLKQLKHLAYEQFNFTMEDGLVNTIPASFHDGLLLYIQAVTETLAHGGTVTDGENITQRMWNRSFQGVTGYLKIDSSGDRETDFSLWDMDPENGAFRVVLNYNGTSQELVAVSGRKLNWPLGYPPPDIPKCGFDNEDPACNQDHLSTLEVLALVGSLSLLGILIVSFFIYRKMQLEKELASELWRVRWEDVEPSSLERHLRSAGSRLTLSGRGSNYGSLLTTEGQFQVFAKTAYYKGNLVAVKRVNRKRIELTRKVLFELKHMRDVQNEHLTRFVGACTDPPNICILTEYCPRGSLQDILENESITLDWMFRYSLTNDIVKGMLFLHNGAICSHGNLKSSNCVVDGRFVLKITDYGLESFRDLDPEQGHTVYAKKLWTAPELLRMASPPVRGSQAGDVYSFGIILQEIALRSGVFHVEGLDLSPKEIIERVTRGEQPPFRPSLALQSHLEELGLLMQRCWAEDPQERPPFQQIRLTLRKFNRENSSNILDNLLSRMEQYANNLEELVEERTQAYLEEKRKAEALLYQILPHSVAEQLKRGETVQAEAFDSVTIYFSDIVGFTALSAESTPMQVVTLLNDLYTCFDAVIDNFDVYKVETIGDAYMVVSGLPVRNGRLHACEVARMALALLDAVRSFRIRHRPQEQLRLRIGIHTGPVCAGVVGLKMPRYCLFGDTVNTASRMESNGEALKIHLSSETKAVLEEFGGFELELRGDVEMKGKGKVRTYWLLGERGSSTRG
Outline: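 HEK293 cells co-expressing hNpr1 and the GloSensor pGS-40F cGMP luciferase sensor were preloaded with 2% GloSensor reagent for 2 h. Compounds were added for 30 min at room temperature, then cells were stimulated with 0.1 nM hNppA for 20 min before luminescence readout.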

[7] = target: Atrial natriuretic peptide receptor 2 (Homo sapiens) (UniProt P20594); assay: Natriuretic polypeptide receptor (hNpr2) antagonism - Pilot subtype selectivity assay (AID 1347050; calls by dose curve; further: on the % scale 0 is the no-effect control and ±100 the full control effect)
Atrial natriuretic peptide receptor 2 (Homo sapiens), sequence (P20594 whole entry, looked up): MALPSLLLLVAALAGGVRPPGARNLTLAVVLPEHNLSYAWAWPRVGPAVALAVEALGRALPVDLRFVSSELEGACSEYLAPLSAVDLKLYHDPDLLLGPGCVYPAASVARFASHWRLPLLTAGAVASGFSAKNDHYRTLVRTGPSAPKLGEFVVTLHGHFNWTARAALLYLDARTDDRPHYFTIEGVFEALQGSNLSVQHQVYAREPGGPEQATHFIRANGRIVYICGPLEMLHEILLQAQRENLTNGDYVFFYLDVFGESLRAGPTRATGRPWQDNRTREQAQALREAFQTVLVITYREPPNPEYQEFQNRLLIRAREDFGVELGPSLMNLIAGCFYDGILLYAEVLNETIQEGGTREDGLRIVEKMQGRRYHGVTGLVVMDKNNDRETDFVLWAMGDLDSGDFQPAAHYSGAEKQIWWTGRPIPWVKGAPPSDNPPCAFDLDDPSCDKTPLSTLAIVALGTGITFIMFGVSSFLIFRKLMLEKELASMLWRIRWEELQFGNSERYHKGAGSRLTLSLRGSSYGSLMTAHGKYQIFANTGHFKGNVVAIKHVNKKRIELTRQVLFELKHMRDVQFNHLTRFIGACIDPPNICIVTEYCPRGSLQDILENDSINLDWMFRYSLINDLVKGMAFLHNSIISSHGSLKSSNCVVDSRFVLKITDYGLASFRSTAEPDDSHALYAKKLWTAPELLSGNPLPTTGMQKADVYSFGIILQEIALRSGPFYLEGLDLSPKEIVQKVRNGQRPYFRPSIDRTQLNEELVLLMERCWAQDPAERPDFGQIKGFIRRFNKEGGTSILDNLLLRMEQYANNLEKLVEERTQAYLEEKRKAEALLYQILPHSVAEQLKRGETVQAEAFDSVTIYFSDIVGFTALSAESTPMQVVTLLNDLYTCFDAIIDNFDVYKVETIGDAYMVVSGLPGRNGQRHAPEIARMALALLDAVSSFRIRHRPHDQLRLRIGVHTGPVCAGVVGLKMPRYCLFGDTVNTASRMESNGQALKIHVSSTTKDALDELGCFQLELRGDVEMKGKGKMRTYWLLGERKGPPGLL
Outline: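 cGMP-sensor HEK293/hNpr2 cells; 2% GloSensor reagent 2 h RT; compounds 30 min; baseline luminescence read; 1 nM hNppC agonist 20 min RT; final luminescence read by CCD camera. Antagonism = reduced post-agonist signal.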

[8] = qHTS Assay for Identifying Gametocytocidal Compounds (AID 743244); further: potency means the concentration at half of the fitted maximal effect;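 on max response: on the % scale 0 is the no-effect control and ±100 the full control effect; actives lower the fluorescent signal which means gametocytes are killed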; settings: P. falciparum 3D7 stage III-V gametocytes, alamarBlue, 72 h; max response: stronger effect = lower value
Outline: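 Viability read-out was resazurin reduction (alamarBlue, 24 h) measured at Ex 525/Em 598 nm. Beforehand, late-stage (III-V) 3D7 P. falciparum gametocytes at 20,000 cells/well were incubated with compound 72 h at 37C under 5% CO2.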

O[Si](CCCN1CCCCC1)(c1ccc(F)cc1)C1CCCCC1 (stereo not drawn)
inactive: Potency [1] | Potency [2] | Potency [3] | Potency [4] | Potency [5] | Potency [6] | Potency [7]

CC(N)=NCCCC[C@@H](N)C(=O)O
inactive: Potency [1] | Potency [2] | Potency [3] | max response [8] 25.1% | Potency [4] | Potency [5] | Potency [6] | Potency [7]

Nc1ncnc2c1ncn2C1CCCC1
inactive: Potency [2] | Potency [3] | max response [8] 29.2% | Potency [4] | Potency [5] | Potency [6] | Potency [7]

Nn1nnc2ccccc21
inactive: Potency [1] | Potency [2] | Potency [3] | max response [8] 16.9% | Potency [4] | Potency [5] | Potency [6] | Potency [7]

C#CCn1c(=O)c2c(ncn2C)n(C)c1=O
inactive: Potency [1] | Potency [2] | Potency [3] | max response [8] 7.96% | Potency [4] | Potency [5] | Potency [6]

c1ccc2c(c1)CCC[C@H]2Nc1nc2ccccc2[nH]1
inactive: Potency [1] | Potency [2] | Potency [3] | max response [8] 12.6% | Potency [4] | Potency [5] | Potency [6] | Potency [7]

c1ccc(C(NCc2cccnc2)(c2ccccc2)c2ccccc2)cc1
inactive: Potency [1] | Potency [2] | Potency [3] | max response [8] 16.7% | Potency [4] | Potency [5] | Potency [6] | Potency [7]

CCCn1c(=O)c(C)cn2nc(N)nc12
inactive: Potency [1] | Potency [2] | Potency [3] | max response [8] -2.34% | Potency [4] | Potency [5] | Potency [6] | Potency [7]

CNC(=O)c1cc2c(cn1)[nH]c1ccccc12
inactive: Potency [1] | Potency [2] | Potency [3] | max response [8] 10.2% | Potency [4] | Potency [5] | Potency [6] | Potency [7]

Cn1cc(C(F)(F)F)nc1-c1ccc(OCC(O)CNCCOc2ccc(O)c(C(N)=O)c2)cc1 (stereo not drawn)
inactive: Potency [1] | Potency [2] | Potency [3] | max response [8] 26.1% | Potency [4] | Potency [5] | Potency [6]

CN1Cc2sccc2C(c2ccc(O)c(O)c2)C1 (stereo not drawn)
active: Potency [8] 0.891 µM
inactive: Potency [1] | Potency [2] | Potency [3] | Potency [4] | Potency [5] | Potency [6] | Potency [7]

COc1cc(/C=C(\C#N)C(=O)c2ccc(O)c(O)c2)cc(I)c1O
inactive: Potency [1] | Potency [2] | Potency [3] | max response [8] 9.56% | Potency [4] | Potency [5] | Potency [6] | Potency [7]

Oc1cc2c(cc1O)C(c1ccccc1)CNCC2 (stereo not drawn)
inactive: Potency [1] | Potency [2] | Potency [3] | max response [8] 20.1% | Potency [4] | Potency [5] | Potency [6]

Cc1cccc(C(=O)NCN2CCN(c3ccccc3C#N)CC2)c1
inactive: Potency [3] | max response [8] 20.6% | Potency [4] | Potency [5] | Potency [6] | Potency [7]

Oc1ccc(Cn2cc[nH]c2=S)cc1
inactive: Potency [1] | Potency [2] | Potency [3] | max response [8] 24% | Potency [4] | Potency [5] | Potency [6]

C=CC[C@H](N)C(=O)O
inactive: Potency [1] | Potency [2] | Potency [3] | max response [8] 18.7% | Potency [4] | Potency [5] | Potency [6] | Potency [7]

O=C(O)/C=C/c1cnc[nH]1
inactive: Potency [1] | Potency [2] | Potency [3] | max response [8] 8.66% | Potency [4] | Potency [5] | Potency [6] | Potency [7]

CC1CNCCN1S(=O)(=O)c1cccc2cnccc12 (stereo not drawn)
inactive: Potency [2] | Potency [3] | max response [8] 22.5% | Potency [4] | Potency [5] | Potency [6] | Potency [7]

CCC1(O)CC2CN(CCc3c([nH]c4ccccc34)[C@@](C(=O)OC)(c3cc4c(cc3OC)N(C)C3[C@]45CCN4CC=C[C@@](CC)([C@@H](OC(C)=O)[C@]3(O)C(=O)OC)[C@H]45)C2)C1 (stereo partly drawn)
inactive: Potency [1] | Potency [2] | Potency [3] | Potency [4] | Potency [5] | Potency [6] | Potency [7]

N#CC(=C(\N)Sc1ccccc1N)/C(C#N)=C(/N)Sc1ccccc1N
inactive: Potency [1] | Potency [2] | Potency [3] | max response [8] 14.1% | Potency [4] | Potency [7]
active: Potency [5] 18.5 µM

CCOC(=O)C12CC1/C(=N/O)c1ccccc1O2 (stereo not drawn)
inactive: Potency [1] | Potency [2] | Potency [3] | max response [8] 0.715% | Potency [4] | Potency [5] | Potency [6] | Potency [7]

COc1ccccc1N1CCN(CCN(C(=O)c2ccc(F)cc2)c2ccccn2)CC1
inactive: Potency [1] | Potency [2] | Potency [3] | max response [8] 23.7% | Potency [4] | Potency [5] | Potency [7]

CC(C)[C@@H]1CC[C@@H](C)C[C@@H]1P(=O)(c1ccccc1)c1ccccc1
inactive: Potency [1] | Potency [2] | Potency [3] | max response [8] 7.79% | Potency [4] | Potency [5] | Potency [6] | Potency [7]

CC1CCN=C(N)S1 (stereo not drawn)
inactive: Potency [1] | Potency [2] | Potency [3] | max response [8] -7.18% | Potency [4] | Potency [5] | Potency [7]

Cc1cc(Cn2cnc3c2C[C@@H](C(=O)O)N(C(=O)C(c2ccccc2)c2ccccc2)C3)ccc1N
inactive: Potency [1] | Potency [2] | Potency [3] | max response [8] -5.22% | Potency [4] | Potency [5] | Potency [6] | Potency [7]

N=C(N)c1ccc(N)cc1
inactive: Potency [2] | Potency [3] | max response [8] -4.7% | Potency [4] | Potency [5] | Potency [6] | Potency [7]

NCC(O)C1CCCCCCC1 (stereo not drawn)
inactive: Potency [1] | Potency [2] | Potency [3] | max response [8] 18.9% | Potency [4] | Potency [5] | Potency [6] | Potency [7]

COc1ccc(-c2cc3ncc(C)n3c(Nc3ncccc3C(N)=O)n2)cc1OC
inactive: Potency [1] | Potency [2] | Potency [3] | max response [8] 12.4% | Potency [4] | Potency [5] | Potency [6] | Potency [7]

CC(C)[C@H](NC(=O)OCc1ccccc1)C(=O)N[C@H](C=O)Cc1ccccc1 (Cbz-Val-Phe-aldehyde)
inactive: Potency [1] | Potency [2] | Potency [3] | max response [8] 7.9% | Potency [4] | Potency [5] | Potency [6] | Potency [7]

Nc1ncnc2c1nc(Sc1ccc(Cl)cc1)n2[C@H]1OC2COP(=O)(O)O[C@@H]2C1O (stereo partly drawn)
inactive: Potency [3] | max response [8] 39.2% | Potency [4] | Potency [5] | Potency [7]

Cn1c(=O)c2c(nc(/C=C/c3cccc(Cl)c3)n2C)n(C)c1=O
inactive: Potency [1] | Potency [2] | Potency [3] | Potency [4] | Potency [5] | Potency [6] | Potency [7]

CCC(=O)N1CCN(C(=O)c2ccccc2)CC1
inactive: Potency [1] | Potency [2] | Potency [3] | max response [8] 9.08% | Potency [4] | Potency [5] | Potency [6] | Potency [7]
